Active and inactive are the calls of the source. Unless noted, no rule for the calls is given here.

Assay [1] can be described thus: circadian clock period modulators, cell-based, LOPAC library, luminescence reporter (AID 2774).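 Also: values are relative to mean of DMSO wells on each plate.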 The settings on record: circadian reporter cells, at 7 µM, actives lie on both sides.
Assay [2] relates to Hepatitis C virus NS3 helicase. Put plainly: HCV NS3 helicase inhibitors, primary screen, biochemical, fluorescence polarization, LOPAC1280 library (AID 687035; in the data active = inhibition above about 37%). The settings on record: Purified HCV NS3 helicase, Cy5-dT15 ssDNA binding fluorescence polarization; stronger effect = higher value; concentration not given here. In general terms: Polarisation of emitted light reports the rotation of a fluorescent probe.

Assay [3] in a line: Cy5 fluorescence quenching or enhancement artefacts, artefact control for HCV NS3 helicase inhibitor project, biochemical, LOPAC1280 (AID 687037). The settings on record: Cy5-DNA-NS3h complex fluorescence interference counterscreen.
Assay [4] can be described thus: sensitizers of A549 cells to miR-34 induction, primary screen, imaging, A549 dox-inducible miR-34, nuclei and caspase counts (AID 1347080;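 active = compounds whose cell count with miR-34 switched on is under 0.7 times the count with it off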). The settings on record: A549 miR-34 inducible, Hoechst nuclei count, 48 h.
Assay [5] is described as follows: phospholipid biosynthesis inhibitors in animal cells, primary screen, cell-based, LOPAC library, screen 4 (AID 1347384). The settings on record: phospholipid biosynthesis inhibition screen, at 10 µM.
Assay [6] is described as follows: viability rescue of complex I mutant cybrids, primary screen, cell-based, galactose medium, ATP luminescence (AID 1645843;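 active = z-score of at least 1.8 in each of two replicates, scored against plate mean and spread of sample wells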;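 also: positive z means more ATP and so rescue of galactose-driven cybrid death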). The settings on record: complex I mutant cybrid cells, 72 h, stronger effect = higher value.
[7] abbreviates: stronger effect = lower value, cell number ratio, induced over uninduced.
[8] abbreviates: measured here: relative caspase fold change +Dox/-Dox.
The mark [9] stands for this setting: measured here: total cells with miR-34 induction, stronger effect = lower value.
Where [10] appears, read: measured here: total cells without miR-34 induction.

Broadly, the inhibition is the relative decrease from the control value, in per cent. As to `CSc1nc(N)c2ncn([C@@H]3O[C@H](COP(=O)(O)OP(=O)(O)O)[C@H](O)C3O)c2n1` (stereo partly specified), the period change in assay [1] is -0.26 h (inactive). Further, the inhibition in assay [2] was 33% (inactive). The fluorescence ratio (interference) in assay [3] is 0.9 (inactive). In addition, the fold change was 1.03 (inactive) in assay [4] (setting [7]) and 1.82 in assay [4] (setting [8]). Moreover, the cell count is 11000 in assay [4] (setting [9]) and 10800 in assay [4] (setting [10]). For the same compound, in assay [5], the call was inactive. The z-score in assay [6] was 0.32 (inactive).
Consider `CN(C)C(N)=NCCC[C@H](N)C(=O)O`, for which, in assay [1], the period change is -0.14 h (inactive). Further, the inhibition in assay [2] was -2% (inactive). Further, the fluorescence ratio (interference) in assay [3] is 1 (inactive). For the same compound, the fold change is 0.963 (inactive) in assay [4] (setting [7]) and 1.27 in assay [4] (setting [8]). The cell count came to 9830 in assay [4] (setting [9]) and 10200 in assay [4] (setting [10]). In addition, the call in assay [5] was inactive. Also, the z-score in assay [6] was 0.265 (inactive).
With `N[C@H](C(=O)O)[C@H](O)C(=O)O`, the period change in assay [1] was -0.095 h (inactive). Further, in assay [2], the inhibition is -1% (inactive). In addition, the fluorescence ratio (interference) in assay [3] was 1 (inactive). The values for the fold change in assay [4] (setting [7]) and in assay [4] (setting [8]) were 0.956 (inactive) and 1.57, respectively. Also, the figures for the cell count in assay [4] (setting [9]) and in assay [4] (setting [10]) were 9780 and 10200, respectively. For the same compound, the result in assay [5] was inactive. In addition, the z-score in assay [6] was 0.175 (inactive).
With `COc1ccc2c(c1)c(CC(=O)O)c(C)n2Cc1ccc(Cl)cc1`, the period change in assay [1] was 0 h (inactive). Besides, the inhibition in assay [2] is 0% (inactive). Further, the fluorescence ratio (interference) in assay [3] was 1 (inactive). For the same compound, the fold change in assay [4] (setting [7]) was 0.957 (inactive); in assay [4] (setting [8]), 1.52. For the same compound, the results for the cell count in assay [4] (setting [9]) and in assay [4] (setting [10]) were 8600 and 8990, respectively. In assay [5], the compound was classed as inactive. For the same compound, the z-score in assay [6] was 2.23 (active).
Consider `O=C(O)[C@H]1NCCC[C@H]1C(=O)O`, for which, in assay [1], the period change is 0.06 h (inactive). Besides, the inhibition in assay [2] is -2% (inactive). Further, the fluorescence ratio (interference) in assay [3] is 1 (inactive). For the same compound, the fold change in assay [4] (setting [7]) was 1.06 (inactive); in assay [4] (setting [8]) it was 2.09. Further, the values for the cell count in assay [4] (setting [9]) and in assay [4] (setting [10]) were 10400 and 9820, respectively. The compound was classed as inactive in assay [5]. Besides, the z-score in assay [6] was 0.52 (inactive).
Consider `NC/C=C\C(=O)O`, for which the period change in assay [1] is 0.03 h (inactive). The inhibition in assay [2] is -3% (inactive). In assay [3], the fluorescence ratio (interference) is 1 (inactive). Also, the values for the fold change in assay [4] (setting [7]) and in assay [4] (setting [8]) were 1.03 (inactive) and 1.8, respectively. The figures for the cell count in assay [4] (setting [9]) and in assay [4] (setting [10]) were 9360 and 9050, respectively. For the same compound, the outcome in assay [5] was inactive. For the same compound, in assay [6], the z-score is -1.38 (inactive).
`C=C1C(=O)O[C@@H]2[C@H]3O[C@]3(C)CCC=C(C)CC[C@@H]12`: in assay [1], the period change was -0.22 h (inactive). The inhibition in assay [2] was -6% (inactive). Further, in assay [3], the fluorescence ratio (interference) was 1 (inactive). Moreover, the fold change in assay [4] (setting [7]) was 1.05 (inactive); in assay [4] (setting [8]), 1.06. The cell count is 5750 in assay [4] (setting [9]) and 5500 in assay [4] (setting [10]). The outcome in assay [5] was inactive. The z-score in assay [6] was -1.27 (inactive).
In the case of `COc1ccccc1N1CCN(CCN(C(=O)c2ccc(F)cc2)c2ccccn2)CC1`, the period change in assay [1] is 0.22 h (inactive). Also, the inhibition in assay [2] is -4% (inactive). Also, the fluorescence ratio (interference) in assay [3] is 0.9 (inactive). In addition, the fold change in assay [4] (setting [7]) was 1.08 (inactive); in assay [4] (setting [8]) it was 1.52. In addition, the cell count in assay [4] (setting [9]) came out at 10200; in assay [4] (setting [10]), 9450. Also, in assay [5], the call was inactive. The z-score in assay [6] was -0.25 (inactive).
In the case of `N[C@H](C(=O)O)[C@H]1C[C@@H]1C(=O)O`, in assay [1], the period change was 0.045 h (inactive). Besides, the inhibition in assay [2] is 2% (inactive). Further, the fluorescence ratio (interference) in assay [3] is 1 (inactive). The fold change in assay [4] (setting [7]) was 0.968 (inactive); in assay [4] (setting [8]) it was 1.24. The figures for the cell count in assay [4] (setting [9]) and in assay [4] (setting [10]) were 9910 and 10200, respectively. The outcome in assay [5] was inactive. In assay [6], the z-score is 0.225 (inactive).
`C=CCN1CCc2c(cc(O)c(O)c2Cl)C(c2ccccc2)C1` (stereo unspecified): the period change in assay [1] is 0.25 h (inactive). In assay [2], the inhibition is -4% (inactive). Moreover, the fluorescence ratio (interference) in assay [3] was 1 (inactive). For the same compound, the fold change is 1.02 (inactive) in assay [4] (setting [7]) and 1.32 in assay [4] (setting [8]). Moreover, the values for the cell count in assay [4] (setting [9]) and in assay [4] (setting [10]) were 7830 and 7660, respectively. In addition, in assay [5], the result was inactive. In addition, the z-score in assay [6] was -0.925 (inactive).
Turning to `O=C1CCC(c2ccc(-n3ccnc3)cc2)=NN1`, the period change in assay [1] is -0.075 h (inactive). Besides, the inhibition in assay [2] is -1% (inactive). Also, the fluorescence ratio (interference) in assay [3] was 1 (inactive). Moreover, the fold change in assay [4] (setting [7]) was 1.07 (inactive); in assay [4] (setting [8]), 0.666. Besides, the figures for the cell count in assay [4] (setting [9]) and in assay [4] (setting [10]) were 10200 and 9510, respectively. Besides, in assay [5], the call was inactive. The z-score in assay [6] is -0.165 (inactive).
Turning to `Cn1cc(C(F)(F)F)nc1-c1ccc(OCC(O)CNCCOc2ccc(O)c(C(N)=O)c2)cc1` (stereo unspecified), the period change in assay [1] is -0.065 h (inactive). Besides, the inhibition in assay [2] is 0% (inactive). In assay [3], the fluorescence ratio (interference) is 1 (inactive). Moreover, the fold change is 0.893 (inactive) in assay [4] (setting [7]) and 1.45 in assay [4] (setting [8]). Further, the cell count was 9830 in assay [4] (setting [9]) and 11000 in assay [4] (setting [10]). For the same compound, the result in assay [5] was inactive. Further, the z-score in assay [6] was -0.695 (inactive).
As to `CCCn1c(=O)[nH]c(=O)c2[nH]cnc21`, the period change in assay [1] was 0.09 h (inactive). Further, the inhibition in assay [2] was -1% (inactive). Further, the fluorescence ratio (interference) in assay [3] is 1 (inactive). Moreover, the fold change in assay [4] (setting [7]) is 0.996 (inactive); in assay [4] (setting [8]) it was 1.45. For the same compound, the results for the cell count in assay [4] (setting [9]) and in assay [4] (setting [10]) were 9630 and 9670, respectively. Besides, the outcome in assay [5] was inactive. In addition, the z-score in assay [6] is 0.47 (inactive).
For the compound `COc1ccc(NC(=O)/C=C/c2ccc(Cl)cc2)cc1`, in assay [1], the period change was -0.055 h (inactive). Moreover, the inhibition in assay [2] was -2% (inactive). Besides, the fluorescence ratio (interference) in assay [3] was 1 (inactive). Moreover, the fold change is 1.13 (inactive) in assay [4] (setting [7]) and 0.89 in assay [4] (setting [8]). For the same compound, the cell count worked out at 7420 in assay [4] (setting [9]) and 6550 in assay [4] (setting [10]). Further, the result in assay [5] was inactive. The z-score in assay [6] is 0.42 (inactive).
Take `O=c1[nH]ccc2c(O)cccc12`: the period change in assay [1] is 0.03 h (inactive). The inhibition in assay [2] is -3% (inactive). In addition, in assay [3], the fluorescence ratio (interference) was 0.9 (inactive). Moreover, the figures for the fold change in assay [4] (setting [7]) and in assay [4] (setting [8]) were 1.09 (inactive) and 1.24, respectively. Also, the cell count was 10100 in assay [4] (setting [9]) and 9200 in assay [4] (setting [10]). Besides, the result in assay [5] was inactive. In addition, the z-score in assay [6] is 0.02 (inactive).
For `N=C(N)c1ccc(N)cc1`, in assay [1], the period change was -0.005 h (inactive). For the same compound, in assay [2], the inhibition is -2% (inactive). In assay [3], the fluorescence ratio (interference) is 1 (inactive). In addition, the fold change in assay [4] (setting [7]) is 0.998 (inactive); in assay [4] (setting [8]), 2.25. Besides, the figures for the cell count in assay [4] (setting [9]) and in assay [4] (setting [10]) were 8960 and 8980, respectively. Also, in assay [5], the call was inactive. Further, the z-score in assay [6] was -0.075 (inactive).
With `NC1CCN(O)C1=O` (stereo unspecified), the period change in assay [1] is 0.11 h (inactive). For the same compound, the inhibition in assay [2] was 0% (inactive). In addition, the fluorescence ratio (interference) in assay [3] was 1 (inactive). Moreover, the fold change in assay [4] (setting [7]) is 0.997 (inactive); in assay [4] (setting [8]), 1.98. Moreover, the cell count in assay [4] (setting [9]) and in assay [4] (setting [10]) was 10200 in each case. Besides, in assay [5], the call was inactive. Further, the z-score in assay [6] was 0.075 (inactive).
With `O=c1[nH]c(=O)c2nc3ccccc3nc2[nH]1`, the period change in assay [1] was -0.07 h (inactive). Also, the inhibition in assay [2] was -1% (inactive). Also, the fluorescence ratio (interference) in assay [3] was 1 (inactive). Moreover, the fold change was 1.04 (inactive) in assay [4] (setting [7]) and 1.29 in assay [4] (setting [8]). The cell count in assay [4] (setting [9]) amounted to 8690; in assay [4] (setting [10]) it was 8380. Moreover, the compound was classed as inactive in assay [5]. The z-score in assay [6] was 0.695 (inactive).
Turning to `O=c1cc(-c2ccccc2)[nH]c2nc(Cl)ccc12`, the period change in assay [1] was -0.07 h (inactive). Also, the inhibition in assay [2] was -3% (inactive). Also, the fluorescence ratio (interference) in assay [3] is 1 (inactive). Also, the fold change in assay [4] (setting [7]) is 0.977 (inactive); in assay [4] (setting [8]), 1.95. Moreover, the cell count in assay [4] (setting [9]) is 3650; in assay [4] (setting [10]), 3740. In addition, the result in assay [5] was inactive. Further, the z-score in assay [6] is -0.5 (inactive).
